From PubChem BioAssay come the findings set out here.

Broadly, the AC50 is the concentration giving half of the maximal activity seen. Broadly, the IC50 is the point on the concentration scale where inhibition reaches its midpoint.

Assay [1] is described as follows: viability loss in pontine glioma line – cell-based, SU-DIPG-XVII, MIPE5.0, CellTiter-Glo, qHTS, dose response (AID 1347060).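 On AC50: cells exposed to compound for 48 hours before viability readout.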 The settings on record: CellTiter-Glo ATP luminescence. (In general: ATP-based viability assays read luminescence as a measure of living cells.)
Assay [2] is described as follows: viability loss in pontine glioma line – cell-based, SU-DIPG-XIII, MIPE4.0, CellTiter-Glo, qHTS, dose response (AID 1347061; cut-off not given, nearly all actives have AC50 up to about 37 µM;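 further: cells exposed to compound for 48 hours before readout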). The settings on record: CellTiter-Glo ATP luminescence.
Assay [3] can be described thus: viability loss in pontine glioma line – cell-based, JHH-DIPG-1, MIPE4.0, CellTiter-Glo, qHTS, dose response (AID 1347062; cut-off not given, nearly all actives have AC50 up to about 27 µM;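 on AC50: cells exposed to compound for two days before readout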). As to conditions: JHH-DIPG-1 viability, CellTiter-Glo ATP luminescence.
Assay [4] can be described thus: viability loss in pontine glioma line – cell-based, SU-DIPG-IV, MIPE4.0, CellTiter-Glo, qHTS, dose response (AID 1347063; cut-off not given, nearly all actives have AC50 up to about 30 µM;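 further: compound exposure lasted 48 hours before the viability readout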). As to conditions: CellTiter-Glo ATP luminescence.
A short description of assay [5]: viability loss in pontine glioma line – cell-based, SU-DIPG-XIII, MIPE5.0, CellTiter-Glo, qHTS, dose response (AID 1347064; cut-off not given, nearly all actives have AC50 up to about 23 µM;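 on AC50: cells exposed to compound for 48 hours before the viability read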). The settings on record: CellTiter-Glo ATP luminescence.
Assay [6] is described as follows: viability loss in pontine glioma line – cell-based, SU-DIPG-XXV, MIPE5.0, CellTiter-Glo, qHTS, dose response (AID 1347065).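 Further: cells exposed to compound for 48 hours before ATP readout.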 The settings on record: CellTiter-Glo ATP luminescence.
A short description of assay [7]: JHH-DIPG-1 glioma cell viability, MIPE5.0 library, CellTiter-Glo luminescence, qHTS (AID 1347067).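 Further: cells exposed to compound for 48 hours before readout.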 As to conditions: JHH-DIPG-1 glioma viability, CellTiter-Glo ATP luminescence.
Assay [8] in a line: growth inhibition of DIPG cells – cell-based, MIPE5.0 library, qHTS (AID 1347068; cut-off not given, nearly all actives have IC50 up to about 30 µM;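 on IC50: cells exposed to compound for 48 hours before viability readout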). The settings on record: SU-DIPG-XXV viability.
Assay [9] can be described thus: viability loss with induced miR-34 in A549 – imaging, A549 dox-inducible miR-34, nuclei and caspase counts, primary screen (AID 1347080;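 active means compounds whose cell count with miR-34 switched on is under 0.7 times the count with it off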). As to conditions: A549 miR-34 inducible, Hoechst nuclei count, 48 h.
The nature of assay [10]: MELAS cybrid and Rieske KO viability enhancers – cell-based, MELAS cybrids, Rieske KO mouse fibroblasts, CellTiter-Glo, primary screen (AID 1508586;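 active means mean z-score across replicates of 1.96 or higher in either the MELAS or the Rieske mutant cell line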;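 further: z relative to plate mean and SD of compound and empty wells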). The settings on record: low glucose.
A short description of assay [11]: growth inhibition of DIPG cells – cell-based, MIPE4.0 library, CellTiter-Glo luminescence, qHTS (AID 1347066; cut-off not given, nearly all actives have AC50 up to about 30 µM;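 further: cells exposed to compound for 48 hours before readout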). As to conditions: SU-DIPG-VI viability, CellTiter-Glo ATP luminescence.
The nature of assay [12]: compounds altering HSF1 focus formation in cells – imaging, Selleck Cancer Library (AID 1347162; in the data active means plate-normalised HSF1 focus index below about 0.46). As to conditions: human cells, HSF1 nuclear foci imaging, at 10 µM; SSMD: measured here: HSF1 foci SSMD mean; cell count: measured here: cell number; plate-normalised HSF1 focus index: stronger effect = lower value.
The mark [13] stands for this setting: stronger effect = lower value, cell number ratio, induced over uninduced.
Setting [14] is: measured here: relative caspase fold change +Dox/-Dox.
The mark [15] stands for this setting: measured here: total cells with miR-34 induction, stronger effect = lower value.
Setting [16] is: measured here: total cells without miR-34 induction.
Setting [17] is: MELAS cybrid survival, CellTiter-Glo 48 h, stronger effect = higher value.
The mark [18] stands for this setting: Rieske KO mouse fibroblast survival, CellTiter-Glo 72 h.

Records with an inconclusive call do not appear. The source made the active and inactive calls. Unless noted, cut-off not given; nearly all actives show AC50 up to about 26 µM.

Consider `CC(C)c1cc(C(=O)N2Cc3ccc(CN4CCN(C)CC4)cc3C2)c(O)cc1O`, for which the AC50 is 468 nM (active) in assay [1]; 1180 nM (active) in assay [2]; 296 nM (active) in assay [3]; 526 nM (active) in assay [4]; 742 nM (active) in assay [5]; 525 nM (active) in assay [6]. Moreover, the AC50 in assay [7] was 661 nM (active). The IC50 in assay [8] is 1480 nM (active). In addition, the fold change in [9] (setting [13]) is 0.888 (inactive); in assay [9] (setting [14]), 0.921. For the same compound, the values for the cell count in [9] (setting [15]) and in [9] (setting [16]) were 1780 and 2010, respectively. Moreover, the values for the z-score in assay [10] (setting [17]) and in assay [10] (setting [18]) were 2.68 (active) and -0.499, respectively.
`CS(=O)(=O)c1ccc(-c2cnc(N)c(C(=O)Nc3ccccc3)n2)cc1`: the compound was called inactive in assay [1], in assay [2], in assay [3], in [4], in assay [5] and in [11]. The outcome in assay [7] and in [8] was inactive. Also, the values for the fold change in [9] (setting [13]) and in assay [9] (setting [14]) were 1.01 (inactive) and 0.481, respectively. The cell count in [9] (setting [15]) worked out at 4300; in assay [9] (setting [16]), 4270. Also, the results for the z-score in assay [10] (setting [17]) and in assay [10] (setting [18]) were -0.286 (inactive) and 0.758, respectively.
As for `CNC(=O)c1ccccc1Nc1nc(Nc2ccc(N3CCOCC3)cc2OC)ncc1Cl`, the AC50 was 590 nM (active) in assay [1]; 5900 nM (active) in assay [2]; 1480 nM (active) in [3]; 2960 nM (active) in assay [4]; 235 nM (active) in assay [5]; 186 nM (active) in assay [6]. In addition, the AC50 in assay [7] was 661 nM (active). In addition, the concentration for half-maximal inhibition (IC50) in assay [8] was 1050 nM (active). Moreover, the values for the fold change in assay [9] (setting [13]) and in assay [9] (setting [14]) were 0.899 (inactive) and 0.999, respectively. In addition, the cell count in assay [9] (setting [15]) was 1560; in assay [9] (setting [16]), 1730. Further, the z-score in [10] (setting [17]) was 0.492 (inactive); in [10] (setting [18]), -1.89.
Turning to `O=C(c1cncc(Br)c1)N1CCC(N2CCCC2)CC1`, the call in assay [1], in [2], in assay [3], in assay [4], in [5] and in assay [6] was inactive. For the same compound, the compound was classed as inactive in [8]. The concentration at half-maximal activity (AC50) in assay [7] was 13200 nM (active). The fold change in assay [9] (setting [13]) is 0.889 (inactive); in [9] (setting [14]), 0.588. The cell count in assay [9] (setting [15]) was found to be 7820; in [9] (setting [16]), 8800. The z-score is -0.503 (inactive) in assay [10] (setting [17]) and -0.908 in assay [10] (setting [18]).
For `NC(=O)c1cnc(-c2ccc(C3(N)CCC3)cc2)c(-c2ccccc2)c1`, the result in assay [1], in assay [2], in assay [3], in assay [4], in assay [5] and in [8] was inactive.
Take `C=Cc1c(C)c2cc3nc(cc4[nH]c(cc5nc(cc1[nH]2)C(C)=C5CCC(=O)O)c(CCC(=O)OC)c4C)[C@@]1(C)C3=CC=C(C(=O)OC)[C@H]1C(=O)OC`: the half-maximal activity concentration (AC50) in assay [1] is 11800 nM (active); in assay [2], 743 nM (active); in [3] it was 66.2 nM (active); in assay [4], 105 nM (active); in assay [5] it was 9340 nM (active); in [11] it was 14800 nM (active).
For `COc1ccc(CCN2CCN(CCCc3ccccc3)CC2)cc1OC`, the compound was classed as inactive in assay [1], in assay [2], in [3], in [4], in assay [5] and in assay [11]. In addition, the outcome in assay [7] and in [8] was inactive. The SSMD in assay [12] was 3.93. For the same compound, the cell count in assay [12] was 6890. Also, in assay [12], the plate-normalised HSF1 focus index was 1.24 (inactive).
For the compound `Cc1nc(N)ncc1-c1nc(N2CCOCC2)c2sc(C(C)(C)O)cc2n1`, the concentration at half-maximal activity (AC50) is 1660 nM (active) in assay [1]; 7430 nM (active) in [2]; 1320 nM (active) in assay [3]; 332 nM (active) in assay [4]; 3320 nM (active) in assay [5]; 1050 nM (active) in [6]. Further, in assay [8], the concentration for half-maximal inhibition (IC50) was 4680 nM (active).
